Bioassay records deposited in PubChem by National Center for Advancing Translational Sciences (NCATS).
D2 ag-1 = HTS Assay for Allosteric Agonists of the Human D2 Dopamine Receptor: Primary Screen for Agonists; D(2) dopamine receptor (Homo sapiens), P14416; HEK293 T-REx D2 cells, calcium flux agonist mode; activation, % at 2 µM; 340,000 compounds, 0.53% hits;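 active = activation over 3 SD above normal in the single-dose calcium agonist read, cut at about 30% in these data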; also: 0% is about no effect
Target sequence (P14416 whole entry, looked up): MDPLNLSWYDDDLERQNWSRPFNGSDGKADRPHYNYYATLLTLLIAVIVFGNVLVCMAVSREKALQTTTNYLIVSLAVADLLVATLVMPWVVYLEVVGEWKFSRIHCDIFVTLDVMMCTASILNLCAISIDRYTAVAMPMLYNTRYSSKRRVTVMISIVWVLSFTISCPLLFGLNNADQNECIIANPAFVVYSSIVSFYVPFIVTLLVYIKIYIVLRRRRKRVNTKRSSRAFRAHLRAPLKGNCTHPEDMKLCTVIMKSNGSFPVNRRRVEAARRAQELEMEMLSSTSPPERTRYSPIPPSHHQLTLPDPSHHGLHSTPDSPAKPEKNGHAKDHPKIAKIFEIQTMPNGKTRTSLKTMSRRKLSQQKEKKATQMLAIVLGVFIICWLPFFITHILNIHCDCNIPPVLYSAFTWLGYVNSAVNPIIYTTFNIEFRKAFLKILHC
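HEK293 Trex D2 cells, tetracycline-induced, o/n 30 C 5% CO2; no-wash Ca dye, RT 30–90 min; 10-cycle baseline, 23 nl cpd added, kinetic Ca read 180 s; agonist hits = positive Ca response.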
D2 ag-2 = Beta-Arrestin HTS for Positive Allosteric Modulators of the Human D2 Dopamine Receptor: Agonists. D(2) dopamine receptor (Homo sapiens), P14416. DiscoveRx PathHunter D2 beta-arrestin, luminescence, 90 min; 100% = 57 uM dopamine signal. activation, % (test concentration not listed). 360,000 compounds, 0.084% hits. AID 624465, 2012; in the data active = activation above about 40%; inconclusive = between about 15% and that limit
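DiscoveRx PathHunter D2 beta-arrestin cells (2,100/well) attached overnight, then compound-stimulated 90 min at 37 C in HBSS/10 mM HEPES/0.1% Tween-20 buffer; beta-galactosidase complementation read by luminescence after 1 h at ambient temperature. Dopamine 57 uM final (EC100) as control.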
D2 PAM-1 = HTS Assay for Positive Allosteric Modulators of the Human D2 Dopamine Receptor: Primary Screen for Potentiators; D(2) dopamine receptor (Homo sapiens), P14416; HEK293 T-REx D2, calcium flux, EC20 dopamine potentiation; potentiation, % at 10 µM; 340,000 compounds, 0.34% hits; AID 485347, 2010;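 active = potentiation over 3 SD above the plate norm, cut at about 30% in these data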; also: 0% is about no effect
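Potentiation of an EC20 dopamine calcium response is measured in a force-coupled, tetracycline-inducible Hek293 Trex D2 line. Compound-only kinetic reads over 180 s flag agonists before dopamine addition.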
D2 PAM-2 = Beta-Arrestin HTS for Positive Allosteric Modulators of the Human D2 Dopamine Receptor: Potentiators; D(2) dopamine receptor (Homo sapiens), P14416; DiscoveRx D2 beta-arrestin cells, luminescence, 90 min; 100% = 57 uM dopamine signal; potentiation, % (concentration not given with the values); 360,000 compounds, 0.23% hits; AID 624464, 2012; in the data active = potentiation above about 50%; inconclusive = mostly about 30% to 49%
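D2 cells co-treated with compound plus 50 nM dopamine (EC20) for 90 min at 37 deg C to detect potentiation. Beta-arrestin recruitment was read as enzyme-fragment luminescence after 1 h at ambient temperature. Full response was set by 57 uM dopamine.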
D2 antagonist = HTS Assay for Allosteric Antagonists of the Human D2 Dopamine Receptor: Primary Screen for Antagonists; D(2) dopamine receptor (Homo sapiens), P14416; HEK293 TREx D2 cells, calcium flux, dopamine EC80; inhibition, % at 10 µM; 340,000 compounds, 2% hits; in the data active = inhibition above about 30%; inactive = below that, where a call was filed; also: 0% is about no effect
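Read-out: kinetic calcium fluorescence (1 cycle/s) in inducible HEK293 T-REx D2 cells after an EC80 dopamine addition that followed 180 s compound preincubation. Loss of the dopamine response indicates antagonism.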
* marks the source's active call; other numbers are inactive results; ? = inconclusive; nt = no result shown. Only some compounds are listed: those with a hit (about 2.4% of all), similar ones and a draw of the others.

SMILES	D2 ag-1	D2 ag-2	D2 PAM-1	D2 PAM-2	D2 antagonist
CN1C(=O)Cc2cc(S(=O)(=O)NCc3ccccc3Cl)ccc21	nt	nt	-13	nt	nt
CCN(CC)c1ccc(C2C(C(=O)Nc3ccccc3C)=C(C)Nc3ncnn32)cc1 (stereo not drawn)	-1	nt	2	nt	nt
COc1cc(-c2cc(C(=O)Nc3ccccc3N3CCOCC3)c3ccccc3n2)cc(OC)c1OC	0	-5	33*	24	-24
CCOC(=O)/C(=C/c1ccc(N2CCC(c3ccccc3)=N2)cc1)C(C)=O	37*	-1	-24	0	16
Cc1ccc(N2CC(NC(=O)c3ccc(S(=O)(=O)N4CCOCC4)cc3)CC2=O)cc1C (stereo not drawn)	1	nt	0	nt	nt
CCOC(=O)CSc1nnc(COc2ccc3ccccc3c2)o1	0	-1	6	0	34*
O=C(COC(=O)CCNS(=O)(=O)c1ccccc1F)Nc1nnc(-c2ccccc2)o1	-1	-6	-8	9	32*
COc1cc(CC2COC(c3ccc(O)c(OC)c3)C2COC(C)=O)ccc1O (stereo not drawn)	1	-8	17	-25	45*
COc1ccccc1NC(=O)NCC(c1ccco1)N1CCCCC1 (stereo not drawn)	0	-4	-15	-28	39*
CN(C)c1ccc(CNC(=O)c2cccn2-c2nnc(N3CCCCC3)s2)cc1	0	nt	2	nt	nt
O=C(/C=C/c1ccccc1)NC1CC2CCCC(C1)N2Cc1ccccc1 (stereo not drawn)	1	nt	-23	nt	88*
COc1ccccc1OCc1ccc(C(=O)N2CCN(C(=O)c3ccco3)CC2)cc1	0	2	-6	-8	35*
COc1ccc(-n2c(SCC(=O)NCc3ccc(Cl)cc3)nc3ccsc3c2=O)cc1	nt	nt	-7	nt	nt
CC(=O)Nc1ccc2c(c1)nc(CN1CCCC1)n2C	0	0	-1	-21	10
COc1cccc2sc3ccc(C#CC4(N)CCCCC4)cc3c(=O)c12	1	-2	-4	-6	31*
COc1ccc(C(=O)Nc2c(O)ccc3ccccc23)cc1OC	nt	0	nt	17	nt
CC(=O)c1c(C)[nH]c(C(=O)CSc2nnc(-c3ccco3)o2)c1C	0	3	8	-3	-10
O=C(Cn1cnc2c(nnn2-c2ccccc2)c1=O)NCCc1ccccc1	0	-2	56*	-3	-1
COc1ccc(S(=O)(=O)N(CC(=O)Nc2cc(Cl)ccc2C)Cc2ccccc2)cc1OC	0	nt	5	nt	nt
O=C(CCC(=O)c1ccc(F)cc1)Nc1cc(Cl)cc(Cl)c1	0	-5	-16	-24	39*
COc1ccc(S(=O)(=O)N2CCC3(CC2)CC(=O)c2ccccc2O3)cc1OC	0	9	-11	-4	45*
COc1cc(NC(=O)C2CCC(CNc3c(N4CCC(C)CC4)c(=O)c3=O)CC2)cc(OC)c1 (stereo not drawn)	0	-2	30*	-7	16
CC(=O)Nc1ccc(OC(=O)c2ccc(Cl)cc2)cc1	0	1	-2	-14	33*
Cn1c(=O)[nH]c(=O)c2c1nc(N1CCOCC1)n2Cc1ccccc1	-2	nt	5	nt	nt
O=C(CCc1ccc(Oc2cc([N+](=O)[O-])cc([N+](=O)[O-])c2)cc1)N1CCCCCC1	-1	?	-5	75*	37*
SMILES	D2 ag-1	D2 ag-2	D2 PAM-1	D2 PAM-2	D2 antagonist
COc1cc2oc3cc(C#Cc4ccc(N)cc4)ccc3c(=O)c2cc1OC	nt	-1	nt	-3	nt
COc1cccc(NC(=O)c2sc3nc(C)c(C(=O)Nc4ccc(C)cc4C)c(-c4ccccc4Cl)c3c2N)c1	0	nt	13	nt	nt
Cc1cccnc1NC(=O)CCc1c[nH]c2ccccc12	0	1	5	1	31*
CC(=O)c1cccc(NS(=O)(=O)c2ccc(N/C=C\C(=O)c3ccc(C)cc3)cc2)c1	0	4	3	64*	-2
O=C(CSc1nccn1C1CCCC1)Nc1ccccc1	0	nt	-4	nt	nt
CN1CCC(=O)N([C@H](CSc2ccccc2)c2ccccc2)CC1	-1	-3	-18	-18	6
Cc1ccc2onc(CNC(=O)Nc3cc(F)ccc3F)c2c1	-1	nt	0	nt	nt
CCC(c1nnnn1C1CCCC1)N1CCN(c2ccccc2)CC1 (stereo not drawn)	2	1	nt	-8	52*
CCCCNC(=O)c1ccc2c(c1)N(C)C(=O)c1ccccc1S2	-1	1	-9	-13	-27
CCN(CC)c1ccc(/C=C(/C#N)c2nc3ccc(C)cc3[nH]2)c(OC(C)C)c1	42*	-6	-7	-17	-2
O=C(CCNC(=O)c1ccc([N+](=O)[O-])cc1)NC1CCCc2ccccc21 (stereo not drawn)	0	0	-21	4	32*
COc1ccc(/C=N/NC(=O)COc2ccc3ccccc3c2)c(C(=O)O)c1OC	1	-7	12	-2	7
N/C(=N\OC(=O)c1ccc(Cl)cc1)c1ccccn1	1	15	4	16	-13
Cc1cccc(N2CCN(C(=O)CCS(=O)(=O)c3ccc4c(c3)oc(=O)n4C)CC2)c1C	3	4	-10	-18	15
CCOC(=O)c1cc2occc2n1Cc1c(F)cccc1Cl	0	-4	-3	-10	31*
C=CCNC(=S)N1CCN(CCN=CC2=C(O)CC(c3ccc(Cl)cc3)CC2=O)CC1 (stereo not drawn)	1	2	23	7	-18
CCCc1cc(=O)[nH]c(SCC(=O)NC(=O)NC2CCCC2)n1	1	1	-14	-14	32*
O=C(C1CC1)N1CCc2cc(Br)cc(S(=O)(=O)NCCCN3CCCC3)c21	0	-2	-11	-10	39*
Cc1cc(NC(=O)CSc2nnc(-c3ccccc3)c(-c3ccccc3)n2)no1	-1	1	-7	-2	80*
CCOc1ccc(NC(=O)CCN2C(=O)CSc3ccccc32)cc1	1	3	-11	-5	-9
CCOC(=O)c1cnc2c(Cl)c(Cl)ccc2c1Nc1ccc(N(C)C)cc1	-1	nt	1	nt	nt
O=C(CN1CCCC1)Nc1cc(C(F)(F)F)ccc1Cl	-2	-6	-20	-13	82*
COc1ccc(-c2nc3ccccc3n3c(-c4ccc(OC)cc4)c4c(=O)n(C)c(=O)n(C)c4c23)cc1	-1	nt	7	nt	nt
COC(=O)c1ccc(CNC(=O)c2ccc3c(c2)NC(=O)CS3)cc1	0	-4	-21	4	37*
COc1cc(C(=O)OC(C)CN2CCN(C)CC2)cc(OC)c1OC (stereo not drawn)	0	-2	1	-10	-3
